CIT2 TOR yeast: modulators of CIT2-GFP expression in yeast, primary screen, S. cerevisiae, GFP fusion, multiplex flow cytometry, MLPCN library; GFP response vs DMSO, % at 10 µM; AID 2029, 2009; 320,000 tested, 0.065% active; S. cerevisiae CIT2-GFP strain, 3 h; 100 means same as DMSO wells;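 active = GFP response relative to DMSO above a set limit, near the screen mean plus 3 SD, cut at about 150% in these data; inconclusive = Fewer than 70 cells measured for a yeast strain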;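 also: ratio of well median GFP fluorescence to mean of DMSO wells on the plate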
AGP1 TOR yeast: modulators of AGP1-GFP expression in yeast TOR pathway, primary screen, cell-based, multiplex flow cytometry, S. cerevisiae, MLPCN library. 320,000 tested, 0.02% active. GFP response vs DMSO, % at 10 µM. 3 h; GFP as percent of DMSO wells;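 active = GFP response relative to DMSO above a set limit, near screen average plus 3 SD, cut at about 150% in these data; inconclusive = fewer than 70 cells counted for the yeast strain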;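 also: median GFP channel fluorescence of the gated AGP1 strain per well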
LAP4 TOR yeast: modulators of LAP4-GFP expression in yeast, primary screen, S. cerevisiae, multiplex flow cytometry, MLPCN library. GFP response vs DMSO, % at 10 µM. 320,000 tested, 0.34% active. AID 2023, 2009. 3 h; median GFP as percent of DMSO wells;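 active = GFP response vs DMSO above a set limit, about the screen mean plus 3 SD, cut at about 150% in these data; inconclusive = under 70 cell events counted for the yeast strain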
Efflux pump mplx: inhibitors of Candida efflux pumps in yeast, primary screen, S. cerevisiae, Nile Red, multiplex. S. cerevisiae Candida pump triplex. inhibition, % at 10 µM. 330,000 tested, 0.44% active. AID 485275, 2010;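 active = plate passing quality check with inhibition over a set limit, or well fluorescence over plate mean plus 4 SD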;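 also: Nile Red retained in pooled yeast measured as flow cytometry median fluorescence; 0% = buffer negative control and 100% = Enniatin B positive control; higher means more Nile Red kept so more efflux inhibition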
MEP2-GFP yeast: modulators of MEP2-GFP levels in yeast, primary screen, S. cerevisiae, multiplex flow cytometry, MLPCN library. S. cerevisiae MEP2-GFP strain, 3 h; 100% = DMSO control level. GFP response vs DMSO, % at 10 µM. 330,000 tested, 0.51% active. AID 2016, 2009;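 active = GFP response versus DMSO above a set limit, roughly screen mean plus 3 SD, cut at about 180% in these data; inconclusive = fewer than 70 cells counted for a yeast strain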;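 also: median GFP fluorescence of the barcode-gated MEP2-GFP cells per well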
RPL19A-GFP yeast: RPL19A-GFP expression modulators in yeast, primary screen, cell-based, S. cerevisiae, multiplex flow cytometry, MLPCN; percent response vs DMSO, % at 10 µM; AID 2025, 2009; S. cerevisiae RPL19A-GFP strain, 3 h; stronger effect = lower value; 330,000 tested, 0.3% active;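 active = percent response vs DMSO below 50%; inconclusive = fewer than 70 events counted for the yeast strain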;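 also: median channel GFP fluorescence of the barcoded RPL19A-GFP strain; ratio of sample median GFP to plate DMSO average so 100% = DMSO; lower means less RPL19A-GFP as with rapamycin TOR inhibition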
Active calls of the source: *; ? = inconclusive; nt = no result given; [ ] = another dose, or the depositor's remark. Shown are actives, neighbours in structure and some others; about 1.3% of the full set was active somewhere.

SMILES | CIT2 TOR yeast | AGP1 TOR yeast | LAP4 TOR yeast | Efflux pump mplx | MEP2-GFP yeast | RPL19A-GFP yeast
Cc1cnccc1CN(C)C(=O)C1CCC(=O)N(Cc2ccccc2F)C1 (stereo not given) | ? | ? | 76 | 0 | 121 | 32*[may fluoresce violet]
O=C(c1cc(-c2ccc(O)cc2)on1)N1CCc2ccccc2C1 | 92 | 98 | 111 | 0 | 98 | 93
CCOc1ccccc1-c1noc(CCC(=O)Nc2cccnc2)n1 | 89 | 68 | 88 | 0 | 223* | 68
Cc1ccc(/C=C/C(=O)OCC(=O)NCCN2C(=O)CSC2=O)cc1 | 104 | 105 | 102 | 0 | 106 | 102
CCOc1cccc(/C=C2\NC(=S)N(c3ccccc3)C2=O)c1O | ? | ? | 76 | 0 | 424*[may fluoresce violet] | 18*[may fluoresce violet]
Cc1cc(C)c2c(N)c3ccccc3nc2n1 | ? | 22 | 99 | 0 | 134 | 15*[may fluoresce violet]
O=C(c1ccoc1)N1CCC2(CC1)Oc1ccc(F)cc1C(=O)C21CC(c2cccnc2)=NO1 (stereo not given) | 107 | 91 | 131 | 0 | 100 | 101
O=C(NCCCN1CCCCC1)C1CCN(S(=O)(=O)N2CCC3(CC2)OCCO3)CC1 | ? | ? | 90 | 0 | 154 | 36*[may fluoresce violet]
COc1cccc(C(=O)Nc2ccc3nc(N4CCN(c5ncccn5)CC4)cc(C)c3c2)c1OC | ? | ? | 71 | 0 | 272*[may fluoresce violet] | 18*[may fluoresce violet]
CCOc1cc2[nH]c(=O)n(CCCCCC(=O)NCc3ccco3)c(=O)c2cc1OCC | ? | 20 | 92 | 0 | 190*[may fluoresce violet] | 61
CSc1nnc(Cc2cc(=O)[nH]c(=O)[nH]2)n1-c1cccc(C)c1 | ? | 17 | 96 | 0 | 225*[may fluoresce violet] | 53
Cc1ccc(NC(=O)C[n+]2cc(-c3ccccc3)n3c2CCC3)cc1 | 108 | 125 | 121 | 0 | 101 | 99
CSCCC(NC(=O)c1cccc(C)c1)C(=O)OCN1C(=O)c2ccccc2C1=O (stereo not given) | 99 | 101 | 113 | 0 | 99 | 93
CC1CCN(C(=O)COc2ccc3ccccc3c2Br)CC1 | 99 | 101 | 112 | 0 | 124 | 111
O=[N+]([O-])c1ccc(N2N=C(c3ccccc3)CC2c2ccccc2O)cc1 (stereo not given) | ? | 24 | 98 | 0 | 299*[may fluoresce violet] | 68
Cc1ccc(C(OCC(O)CNCc2ccc(F)cc2)c2ccccc2)cc1 (stereo not given) | 104 | 89 | 91 | 0 | 103 | 99
COc1cc(/C=N/N(C)C)cc(Br)c1O | ? | ? | 73 | 0 | 461*[may fluoresce violet] | 40*[may fluoresce violet]
Cc1c(Br)c(O)c(Br)c2sc(=O)oc12 | 76 | 57 | 177* | 0 | 100 | 48*
CCOC(=O)CC1C(=O)NCCN1C(=O)COc1ccc(C(C)(C)C)cc1 (stereo not given) | 105 | 101 | 101 | 0 | 104 | 103
CCCN(CCC)c1ccc(/C=C/c2ccc3cc(OCC)ccc3n2)cc1 | ? | 15 | 96 | 0 | 231*[may fluoresce violet] | 76
C/C(=N\NC(=O)c1nnn(-c2nonc2N)c1CSc1ccccc1)c1cccnc1 | 112 | 112 | 112 | 0 | 119 | 107
Cc1oc2c(CN3CCOCC3)c(O)ccc2c(=O)c1-c1ccccc1 | 99 | 105 | 95 | 0 | 102 | 95
O=[N+]([O-])c1ccc(Cl)c(S(=O)(=O)Nc2ccc(-c3ccc(N4CCOCC4)nn3)cc2)c1 | 104 | 109 | 104 | 0 | 106 | 99
N/C(=N\OC(=O)c1ccccc1F)c1cccc([N+](=O)[O-])c1 | 108 | 95 | 103 | 0 | 108 | 102
CNc1sc(C(=O)c2cccs2)c(N)c1-c1nc2ccccc2s1 | 114 | ? | 124 | 0 | 99 | 94
SMILES | CIT2 TOR yeast | AGP1 TOR yeast | LAP4 TOR yeast | Efflux pump mplx | MEP2-GFP yeast | RPL19A-GFP yeast
O=C(CCN1C(=O)C2CC=C(Cl)CC2C1=O)NCc1ccccc1 (stereo not given) | ? | ? | ? | 0 | 206*[may fluoresce violet] | ?
O=C(Cc1cccc2ccccc12)Nc1ccccc1 | ? | ? | 57 | 1 | 235*[may fluoresce violet] | 46*[may fluoresce violet]
S=C(NCC1CCCO1)N1CCN(c2nc(-c3ccc(Cl)cc3)cs2)CC1 (stereo not given) | 91 | ? | ? | 0 | ? | ?
O=C(CCNS(=O)(=O)c1ccccc1C(F)(F)F)NCCCN1CCOCC1 | 97 | 99 | 96 | 0 | 105 | 98
COc1ccc(CN2C(=O)c3cccnc3C2=O)cc1S(=O)(=O)N1CCOc2ccc(Cl)cc21 | 91 | 99 | 102 | 0 | 111 | 98
CCNC(=O)CSc1nnc(-c2ccccc2)n1-c1ccc(OCC)cc1 | 102 | 99 | 99 | 0 | 103 | 102
O=C(N/N=C/c1ccccc1[N+](=O)[O-])c1ccc2c(c1)OCCO2 | ? | 33 | 99 | 0 | 430*[may fluoresce violet] | 46*[may fluoresce violet]
CCOc1ccc(NC2=NCC(=O)N2CCc2ccccc2)cc1 | 92 | 100 | 99 | 0 | 104 | 85
COc1cc(SC)ccc1C(=O)NCCCn1ccnc1 | ? | ? | 138 | 0 | 575*[may fluoresce violet] | 39*[may fluoresce violet]
Cc1ccc(NC(=O)NNC(=O)C2CC(c3cccs3)=NO2)cc1 (stereo not given) | 150*[may fluoresce green] | 112 | 103 | 0 | 112 | 95
COc1ccc(C(=O)Nc2ccc(C(=O)N3CCOCC3)cc2)cc1OC | 103 | 98 | 100 | 0 | 111 | 104
O=S(=O)(Nc1ccc(Br)cc1)c1cccc2nonc12 | 91 | 116 | 152* | 0 | 95 | 80
O=C(NCCC1=CCCCC1)c1cc(-c2ccncc2)nc2ccccc12 | 94 | 97 | 94 | 0 | 86 | 93
CCOc1ccc(S(=O)(=O)n2ccnc2C)cc1 | 108 | 153* | 106 | 0 | 111 | 110
CCCOc1ccccc1-c1nc2c([nH]1)c(=O)[nH]c(=O)n2C | ? | 27 | 95 | 0 | 186*[may fluoresce violet] | 65
Cc1ccc2c(c1)/C(=C/c1ccc(F)cc1)C(=O)N2 | 52 | 85 | 153* | 0 | 133 | 77
CCC(C)(CC(=O)O)CC(=O)Nc1cc(C(F)(F)F)cc(C(F)(F)F)c1 (stereo not given) | 106 | 107 | 114 | 0 | 109 | 99
CCn1c2ccccc2c2cc(/C=N/n3cn[nH]c3=S)ccc21 | 83 | 91 | 160* | 0 | 87 | 90
C/C(=N\NC(=O)CCC(=O)Nc1ccc(C)c(C)c1)C1CC1 | 97 | 97 | 66 | 0 | 100 | 110
N#CC12C(N)=NC3(OCCO3)C1(C#N)C1=C(CCC1)NC2c1ccccc1 (stereo not given) | 99 | 100 | 99 | 0 | 104 | 97
CCc1nnc(NS(=O)(=O)c2ccc(N/C=C\C(=O)c3cccc(OC)c3)cc2)s1 | ? | ? | 97 | 0 | 270*[may fluoresce violet] | 56

Assay outcomes: PubChem, NMMLSC
